Results on eight molecules are retold here after PubChem BioAssay (EPA / NIEHS).

Assay [1] in a line: ATG_DR4_LXR_CIS: Attagene CIS-FACTORIAL HepG2 Assay for human Liver X Receptor (LXR), DR4 submotif (AID 2282929). The note with it: HepG2 Attagene DR4 cis-reporter, mRNA transcription; AC50: actives raise or lower the signal unless noted; outcome: actives raise or lower the signal unless noted. The procedure, abridged:
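Cells were transfected with multiple reporter transcription units, exposed to chemicals for 24 hours, then lysed for RNA. Reporter mRNA induction was measured by RT-PCR with capillary electrophoresis detection and fitted in both directions relative to DMSO.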

For assay [2], the target named is Aryl hydrocarbon receptor (Homo sapiens) (UniProt P35869). As to the kind of experiment: ATG_Ahr_CIS: Attagene CIS-FACTORIAL HepG2 Assay for human Aryl Hydrocarbon Receptor (Ahr) (AID 2282930). The note with it: HepG2 AhR cis-factorial reporter transcription; actives raise or lower the signal. The procedure, abridged:
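Following 24 h of chemical dosing, transfected HepG2 liver cells with cis-driven reporter units were lysed for RNA; reporter mRNA was quantified via RT-PCR and capillary electrophoresis, and responses fitted bidirectionally from DMSO.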

Assay [3] in a line: ATG_AP_1_CIS: Attagene CIS-FACTORIAL HepG2 Assay for human Activator Protein 1 (AP-1) (AID 2282931). The note with it: HepG2 Attagene cis-factorial AP-1 reporter mRNA; actives raise or lower the signal. The procedure, abridged: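 Endogenous transcription-factor activity in human HepG2 liver cells is read through a cis-promoter reporter transcript, sampled 24 h after dosing. Detection uses RT-PCR with capillary electrophoresis; values come from bidirectional fitting relative to DMSO.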

The nature of assay [4]: ATG_AP_2_CIS: Attagene CIS-FACTORIAL HepG2 Assay for human Activator Protein 2 (AP-2) (AID 2282932). The note with it: HepG2 AP-2 cis-reporter, Attagene transcription factor profiling; AC50: actives raise or lower the signal unless noted; outcome: actives raise or lower the signal unless noted. The procedure, abridged: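 HepG2 cells were transiently transfected with multiple cis-promoter reporter transcription units and dosed for 24 h. Reporter mRNA was measured by RT-PCR with capillary electrophoresis fluorescence; bidirectional fits relative to DMSO baseline.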

Assay [5] is described as follows: ATG_BRE_CIS: Attagene CIS-FACTORIAL HepG2 Assay for human Bone Morphogenetic Protein (BMP) Response Element (BRE) (AID 2282933). The note with it: HepG2 BMP response element reporter, Attagene transcription factor profiling; actives raise or lower the signal. The procedure, abridged: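 Gain- or loss-of-signal was derived by bidirectional fitting against DMSO controls. The signal came from reporter mRNA, measured by RT-PCR and capillary electrophoresis, in HepG2 cells transiently carrying multiple reporter units and dosed for 24 h.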

Assay [6] addresses Transcription factor E2F1 (Homo sapiens) (UniProt Q01094). The assay is described as follows: ATG_E2F_CIS: Attagene CIS-FACTORIAL HepG2 Assay for human E2F Transcription Factor 1 (AID 2282935). The note with it: HepG2 Attagene cis-reporter, E2F reporter RNA transcripts; actives raise or lower the signal. The procedure, abridged: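 HepG2 cells transiently transfected with multiplexed cis-element reporter units, dosed for 24 h. Reporter mRNA measured by RT-PCR, 6-FAM primer-extension labeling, HpaI digestion and capillary electrophoresis; bidirectional fit versus DMSO baseline.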

The nature of assay [7]: ATG_M_61_CIS: Attagene CIS-FACTORIAL HepG2 Assay for M61 Transcription Factor (Internal Marker) (AID 2282937). The note with it: HepG2 Attagene CIS-FACTORIAL M61 internal marker reporter; actives raise or lower the signal. The procedure, abridged:
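Cells were transfected with reporter units under cis-regulatory promoters, treated with chemicals for 24 h, then lysed for RNA. Reporter transcripts were quantified by RT-PCR and capillary electrophoresis, and activity was fitted bidirectionally against DMSO.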

A short description of assay [8]: ATG_EGR_CIS: Attagene CIS-FACTORIAL HepG2 Assay for human Early Growth Response 1 (EGR1) (AID 2282938). The note with it: HepG2 Attagene CIS-FACTORIAL EGR reporter mRNA; actives raise or lower the signal. The procedure, abridged: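 Endogenous TF activity in HepG2 liver cells was gauged through cis-promoter reporter constructs transiently transfected. After 24 h dosing, reporter mRNA was quantified by RT-PCR and capillary electrophoresis, and curves fitted in both directions versus DMSO.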

The nature of assay [9]: ATG_M_19_CIS: Attagene CIS-FACTORIAL HepG2 Assay for M19 Transcription Factor (Internal Marker) (AID 2282939). The note with it: HepG2 Attagene CIS-FACTORIAL M19 internal marker reporter; actives raise or lower the signal. The procedure, abridged:
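Following a 24 h exposure, RNA from transfected HepG2 cells was reverse-transcribed, PCR-amplified with reporter-specific primers, end-labelled with 6-FAM and HpaI-digested before capillary separation. Values represent gain or loss versus DMSO.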

A short description of assay [10]: ATG_ERE_CIS: Attagene CIS-FACTORIAL HepG2 Assay for Estrogen Response Element (ERE) (AID 2282940). The note with it: HepG2 ERE cis-reporter, Attagene RNA transcript; actives raise or lower the signal. The procedure, abridged:
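HepG2, transient cis-reporter units, 24 h exposure. RNA isolated, oligo(dT) RT, reporter-specific PCR, FAM extension, HpaI cut, CE detection. Gain/loss-of-signal vs DMSO.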

The nature of assay [11]: ATG_Ets_CIS: Attagene CIS-FACTORIAL HepG2 Assay for human Erythroblast Transformation Specific (ETS) (AID 2282941). The note with it: HepG2 ETS cis-reporter transcription; AC50: actives raise or lower the signal unless noted; outcome: actives raise or lower the signal unless noted. The procedure, abridged: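 After transient cis-reporter transfection, HepG2 cells receive test chemical for 24 h. Reporter mRNA levels, measured by RT-PCR and capillary electrophoresis fluorescence, are analysed bidirectionally relative to the DMSO baseline.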

Assay [12] has as its target Hepatocyte nuclear factor 3-beta (Homo sapiens) (UniProt Q9Y261). As to the kind of experiment: ATG_FoxA2_CIS: Attagene CIS-FACTORIAL HepG2 Assay for human Forkhead box A2 (FOXA2) (AID 2282942). The note with it: HepG2 cis-reporter transcription factor activity, 24 h; actives raise or lower the signal. The procedure, abridged:
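Endogenous transcription factor activity was read in HepG2 cells carrying transiently transfected cis-promoter reporter units. After 24 h dosing, reporter mRNA was quantified by RT-PCR and capillary electrophoresis, and values fitted bidirectionally versus DMSO.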

Assay [13] is described as follows: ATG_FoxO_CIS: Attagene CIS-FACTORIAL HepG2 Assay for human Forkhead box O (FoxO) (AID 2282943). The note with it: HepG2 Attagene cis-reporter, FoxO element, mRNA; actives raise or lower the signal. The procedure, abridged:
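24 h chemical exposure, HepG2 with transient cis-MRTU transfection. RNA extraction, oligo(dT) RT, reporter-specific PCR, primer-extension labelling, HpaI digestion, CE fragment analysis; bidirectional fit, DMSO baseline.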

Assay [14] is described as follows: ATG_GATA_CIS: Attagene CIS-FACTORIAL HepG2 Assay for human GATA Binding Protein (AID 2282944). The note with it: HepG2 GATA cis-element reporter, Attagene multiplex mRNA; actives raise or lower the signal. The procedure, abridged:
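DMSO serves as negative control and baseline for bidirectional fitting of reporter mRNA changes. HepG2 cells bearing transiently transfected cis-promoter reporters were exposed 24 h; transcripts detected via RT-PCR and capillary electrophoresis.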

A short description of assay [15]: ATG_GLI_CIS: Attagene CIS-FACTORIAL HepG2 Assay for human Zinc Finger Protein GLI1 (AID 2282945). The note with it: HepG2, Attagene cis-factorial reporter mRNA, GLI element; actives raise or lower the signal. The procedure, abridged: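 HepG2 cells transiently transfected with cis-promoter multiplexed reporter units report endogenous transcription factor activity. After 24 h chemical exposure, reporter mRNA was quantified by RT-PCR, 6-FAM labelling, HpaI digestion and capillary electrophoresis, with bidirectional fitting against DMSO.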

For assay [16], the target named is Bile acid receptor (Homo sapiens) (UniProt Q96RI1). As to the kind of experiment: ATG_IR1_CIS: Attagene CIS-FACTORIAL HepG2 Assay for human Nuclear Receptor Subfamily 1 Group H Member 4 (NR1H4), IR1 submotif (AID 2282946). The note with it: IR1 reporter transcription, actives raise or lower the signal. The procedure, abridged: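 Transient MRTU transfection, HepG2; 24 h dosing; RNA → RT-PCR → 6-FAM primer extension → HpaI digest → capillary electrophoresis fluorescence. Gain/loss of signal fitted relative to DMSO.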
Sequence of Bile acid receptor (Homo sapiens) (Q96RI1 whole entry, looked up): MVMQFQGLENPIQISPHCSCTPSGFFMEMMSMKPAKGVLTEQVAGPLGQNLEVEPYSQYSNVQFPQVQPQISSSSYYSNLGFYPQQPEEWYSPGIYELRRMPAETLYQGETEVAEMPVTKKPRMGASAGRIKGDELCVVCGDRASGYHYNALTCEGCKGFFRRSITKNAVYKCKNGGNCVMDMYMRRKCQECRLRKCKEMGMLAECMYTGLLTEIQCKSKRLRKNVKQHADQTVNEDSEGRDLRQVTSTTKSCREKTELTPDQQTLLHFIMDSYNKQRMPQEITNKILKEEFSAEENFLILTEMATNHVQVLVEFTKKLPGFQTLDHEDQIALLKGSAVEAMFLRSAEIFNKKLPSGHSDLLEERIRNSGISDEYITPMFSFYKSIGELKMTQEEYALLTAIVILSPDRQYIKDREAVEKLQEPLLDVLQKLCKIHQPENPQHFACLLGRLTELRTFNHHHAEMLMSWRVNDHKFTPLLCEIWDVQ

Assay [17] is described as follows: ATG_GRE_CIS: Attagene CIS-FACTORIAL HepG2 Assay for human Glucocorticoid Response Elements (GRE) (AID 2282947). The note with it: HepG2 GRE cis-reporter, Attagene multiplex mRNA; AC50: actives raise or lower the signal unless noted; outcome: actives raise or lower the signal unless noted. The procedure, abridged:
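HepG2 cells transiently transfected with multiple cis-promoter reporter units measure endogenous TF activity; 24 h compound exposure. Reporter mRNA quantified by RT-PCR, FAM labelling, HpaI digestion and capillary electrophoresis; bidirectional fit vs DMSO baseline.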

Assay [18] is described as follows: ATG_ISRE_CIS: Attagene CIS-FACTORIAL HepG2 Assay for human Interferon Regulatory Factor 1 (IRF1) binding to an Interferon-Stimulated Response Element (ISRE) (AID 2282948). The note with it: HepG2 ISRE cis-reporter (Attagene), mRNA transcription readout; actives raise or lower the signal. The procedure, abridged:
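Quantitation relies on labelled RT-PCR fragments separated by capillary electrophoresis. Human HepG2 cells bearing cis-promoter reporter constructs were treated 24 h; DMSO served as baseline for bidirectional fitting.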

Assay [19] can be described thus: ATG_E_Box_CIS: Attagene CIS-FACTORIAL HepG2 Assay for human Enhancer Box (E-box) (AID 2282936). The note with it: HepG2 E-box cis-reporter transcription, actives raise or lower the signal. The procedure, abridged:
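HepG2 cells transiently transfected with multiplexed cis-element reporter units sensing endogenous transcription factor activity; 24 h compound exposure. Reporter mRNA measured by RT-PCR, 6-FAM primer extension, HpaI digestion and capillary electrophoresis; bidirectional fit versus DMSO.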

Values joined by “and” are separate entries in the source; they are usually repeats but may differ in a detail not shown here. Identical values can stand only once. Some compounds were tested as several samples or in several runs, with calls that do not always agree. Active and inactive are the calls of the source. How the source made its calls: active means hit-call score of the fitted dose curve at least 0.9, where 1 is the maximum; inactive means score below 0.9.

Sequence of Hepatocyte nuclear factor 3-beta (Homo sapiens) (Q9Y261 whole entry, looked up): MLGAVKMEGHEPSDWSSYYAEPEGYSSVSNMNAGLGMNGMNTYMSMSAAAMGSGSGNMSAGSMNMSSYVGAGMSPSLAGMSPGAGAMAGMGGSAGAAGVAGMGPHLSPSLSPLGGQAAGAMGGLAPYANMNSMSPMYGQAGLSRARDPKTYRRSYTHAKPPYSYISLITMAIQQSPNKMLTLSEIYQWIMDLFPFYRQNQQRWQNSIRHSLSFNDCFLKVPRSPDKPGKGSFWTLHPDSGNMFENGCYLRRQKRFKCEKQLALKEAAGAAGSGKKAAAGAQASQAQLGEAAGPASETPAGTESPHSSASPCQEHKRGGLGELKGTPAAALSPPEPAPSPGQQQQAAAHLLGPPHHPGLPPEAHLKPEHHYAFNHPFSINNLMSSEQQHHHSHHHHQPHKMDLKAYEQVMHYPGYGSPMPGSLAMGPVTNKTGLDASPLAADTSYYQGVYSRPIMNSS
Sequence of Transcription factor E2F1 (Homo sapiens) (Q01094 whole entry, looked up): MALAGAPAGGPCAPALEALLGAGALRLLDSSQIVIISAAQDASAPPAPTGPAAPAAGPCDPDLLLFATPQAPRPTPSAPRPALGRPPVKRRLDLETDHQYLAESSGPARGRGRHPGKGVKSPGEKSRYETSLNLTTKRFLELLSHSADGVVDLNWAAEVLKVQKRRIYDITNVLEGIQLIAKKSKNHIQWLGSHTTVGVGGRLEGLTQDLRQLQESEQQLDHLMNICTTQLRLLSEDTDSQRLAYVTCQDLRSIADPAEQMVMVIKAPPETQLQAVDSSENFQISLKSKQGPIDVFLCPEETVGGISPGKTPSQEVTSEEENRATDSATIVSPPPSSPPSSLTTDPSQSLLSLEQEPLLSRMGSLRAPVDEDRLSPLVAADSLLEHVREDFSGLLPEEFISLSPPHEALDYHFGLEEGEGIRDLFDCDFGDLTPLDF
Sequence of Aryl hydrocarbon receptor (Homo sapiens) (P35869 whole entry, looked up): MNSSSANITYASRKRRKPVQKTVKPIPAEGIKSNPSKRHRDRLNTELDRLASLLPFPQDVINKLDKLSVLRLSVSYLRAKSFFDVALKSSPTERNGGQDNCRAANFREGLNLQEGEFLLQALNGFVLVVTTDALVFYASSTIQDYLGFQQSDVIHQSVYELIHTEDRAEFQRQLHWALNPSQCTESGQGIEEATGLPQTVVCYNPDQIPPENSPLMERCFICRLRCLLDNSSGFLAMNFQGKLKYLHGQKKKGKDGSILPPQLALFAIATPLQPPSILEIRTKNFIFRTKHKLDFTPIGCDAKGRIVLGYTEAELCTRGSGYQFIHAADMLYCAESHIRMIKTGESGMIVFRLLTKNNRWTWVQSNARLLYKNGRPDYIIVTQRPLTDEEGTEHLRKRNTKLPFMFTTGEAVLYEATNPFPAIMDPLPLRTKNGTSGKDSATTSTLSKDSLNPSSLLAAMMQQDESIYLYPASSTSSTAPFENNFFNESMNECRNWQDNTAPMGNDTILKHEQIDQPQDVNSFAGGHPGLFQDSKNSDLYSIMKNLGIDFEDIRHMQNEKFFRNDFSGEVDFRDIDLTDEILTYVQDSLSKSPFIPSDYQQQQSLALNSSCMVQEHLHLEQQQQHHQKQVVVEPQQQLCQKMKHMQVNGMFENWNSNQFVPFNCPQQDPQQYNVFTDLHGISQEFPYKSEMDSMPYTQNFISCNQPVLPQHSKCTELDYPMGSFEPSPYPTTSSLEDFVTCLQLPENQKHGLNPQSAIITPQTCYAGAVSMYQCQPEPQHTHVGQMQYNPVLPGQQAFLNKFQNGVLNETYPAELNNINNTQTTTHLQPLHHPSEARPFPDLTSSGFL

For `C=COC(=O)C(C)(C)CCCCCC`, the result in [1], in assay [2], in assay [3], in assay [4], in [5] and in assay [6] was inactive. Moreover, the call in assay [7], in [8], in assay [9], in [11], in assay [12] and in assay [13] was inactive. The call in assay [14], in [15], in assay [16], in [17] and in assay [18] was inactive. The AC50 (usually the concentration giving half of the maximal activity seen) in [10] is 100 µM (active).

With `CCCCc1oc2ccccc2c1C(=O)c1cc(I)c(OCCN(CC)CC)c(I)c1`, the AC50 in assay [1] is 18.4 µM (active); in assay [2], 55.1 µM (active); in assay [3], 20.2 µM (active); in assay [4], 130 µM (active); in assay [7], 89.1 µM (active); in assay [8] it was 20.3 µM (active). In assay [9], the AC50 was 97.7 µM (active). Further, the result in assay [5], in assay [6], in assay [19], in [10], in [11] and in [12] was inactive. In addition, the call in [13], in [14], in [15] and in assay [18] was inactive.

With `C=CCOCC(CO)(CO)CO`, the molecule was called inactive in assay [1], in [2], in [3], in assay [4], in [5] and in assay [6]. Also, the call in [7], in assay [8], in assay [9], in assay [10], in assay [11] and in [12] was inactive. Further, the outcome in assay [13], in assay [14], in assay [15] and in [18] was inactive.

On to `O=C(CC(=O)C(F)(F)C(F)(F)C(F)(F)F)c1cccs1`, for which the outcome in assay [1], in assay [4] and in assay [17] was “inactive [setting not given]” each time. Also, the AC50 in assay [2] is 11.4 µM (active) and 50 µM (active); in assay [3], 35.2 µM (active) and 42 µM (active); in [11], 12.1 µM [setting not given] (active). In addition, the molecule was called inactive in assay [5], in assay [6], in assay [19], in assay [7], in [8] and in assay [10]. In addition, the call in [12], in [14], in assay [15], in assay [16] and in assay [18] was inactive.

For the molecule `CCC(C)c1ccccc1O` (configuration not stated), the molecule was called inactive in [1], in assay [2], in assay [3], in assay [4], in assay [5] and in [6]. For the same molecule, the result in assay [19], in [7], in assay [8], in assay [9], in [11] and in assay [13] was inactive. The outcome in [14], in assay [15], in assay [17] and in assay [18] was inactive.

For `CC1=NN(c2ccccc2)C(=O)C1`, the molecule was called inactive in assay [1], in assay [3], in assay [4], in [5], in [6] and in assay [19]. The outcome in assay [7], in assay [8], in assay [9], in assay [10], in [11] and in assay [13] was inactive. The molecule was called inactive in [14], in assay [15], in [17] and in assay [18].

Turning to `CCOC(C)=O`, the molecule was called inactive in [1], in assay [3], in assay [4], in assay [5], in [6] and in [19]. Besides, the outcome in [7], in assay [8], in [9], in assay [10], in assay [11] and in assay [12] was inactive. Further, the molecule was called inactive in [13], in [14], in [15], in assay [17] and in assay [18]. The AC50 in assay [14] was 100 µM (active).

On to `O=c1cc(-c2ccccc2)oc2ccc3ccccc3c12`, for which the molecule was classed as inactive in assay [1], in assay [3], in assay [4], in [5], in assay [6] and in assay [19]. Further, the molecule was called inactive in assay [7], in assay [8], in [11], in [13], in [14] and in [15]. The molecule was classed as inactive in assay [18]. Besides, the AC50 in assay [10] is 1.19 µM (active) and 521 nM (active).
